# Assay results as given in PubChem BioAssay (Tox21).
# Results filed as inconclusive are left out. Where a call stands in place of a potency, no number is given. Activity calls are given as the source filed them. Unless noted, calls follow the shape of the dose curve; as a rule, active = well fitted curve in the direction sought with a large enough effect in the repeat runs; inconclusive = weak or mixed curves; inactive = no such curve, though single readings can be large; an effect the other way counts as inactive or inconclusive.
# Legend:
# [1] = qHTS assay to identify small molecule HDAC inhibitors - cell viability counter screen (AID 1259365); also: series mostly up to about 92 µM; nearly all actives have a fitted effect of over 50% in size
# How it was run: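 Wild-type HCT-116 cells, 1,500/well, cultured overnight, then compound-treated 2 h at 37 C. Viability measured as ATP luminescence with CellTiter-Glo after 30 min at room temperature.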
# [2] = qHTS assay to identify small molecule antagonists of the sonic hedgehog signaling (Shh) pathway - cell viability counter screen (AID 1259367); also: nearly all actives have a fitted effect of over 55% in size
# How it was run: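 Fluorescence read-out (CellTiter-Fluor, 1 hr at 37C) taken after 23 hr compound treatment of 3T3 Gli1-Luc cells stimulated with conditioned medium. Cells were seeded at 2,000 per well and pre-incubated 4 hr.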
# [3] = qHTS assay to identify small molecule agonists of the sonic hedgehog signaling (Shh) pathway (AID 1259368; calls by dose curve;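 also: NIH/3T3-derived 3T3Gli1-Luc cells carrying a stable Gli1-driven firefly luciferase reporter; series mostly up to about 92 µM; nearly all actives have a fitted effect of over 15% in size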)
# How it was run: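 Quantitative high-throughput format using a Gli1-driven firefly luciferase reporter line derived from NIH/3T3 cells. After a 24 hr compound treatment at 37 C and 5% CO2, luminescence reported Gli1 response element activity.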
# [4] = target: Estrogen receptor beta (Homo sapiens) (UniProt Q92731); assay: qHTS assay to identify small molecule agonists of the estrogen receptor beta (ER-beta) signaling pathway (AID 1259377; active = well fitted activation curve with a large enough effect in the signal ratio in the repeat runs, not every such curve was filed as active; the % refers to the signal ratio)
# How it was run: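 ER-beta-UAS-bla HEK293T cells in medium with 2% charcoal-stripped FBS were exposed to compounds for 16 h at 37C. Beta-lactamase reporter activity was read as fluorescence after 2 h with LiveBLAzer B/G FRET substrate at room temperature.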
# [5] = target: Estrogen receptor beta (Homo sapiens) (UniProt Q92731); assay: qHTS assay to identify small molecule antagonists of the estrogen receptor beta (ER-beta) signaling pathway (AID 1259378; active = well fitted inhibition curve with a large enough effect in the signal ratio in the repeat runs, not every such curve was filed as active; the % refers to the signal ratio)
# How it was run: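 ER-beta-UAS-bla HEK293T cells in 2% charcoal-stripped FBS medium treated with compound plus 1nM final 17-beta-estradiol for 16 hr at 37C. Beta-lactamase reporter read by FRET substrate fluorescence after 2 hours at room temperature.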
# [6] = qHTS assay to identify small molecule agonists of the androgen receptor (AR) signaling pathway in the presence of an antagonist - cell viability counter screen (AID 1259379);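 also: MDA-kb2 human breast cancer cells carrying an MMTV luciferase reporter; series mostly up to about 92 µM; nearly all actives have a fitted effect of over 25% in size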
# How it was run: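 Nilutamide-containing (3.0uM final) MDA-kb2 cultures, 3,000 cells/well, were treated with compounds across 15 concentrations. After 16 hr at 37C with no CO2, cell viability was determined by CellTiter-Fluor fluorescence in the luciferase assay wells.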
# [7] = qHTS assay to identify small molecule agonists of the estrogen receptor beta (ER-beta) signaling pathway - cell viability counter screen (AID 1259380); also: nearly all actives have a fitted effect of over 30% in size
# How it was run: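 Steps: plate ER-beta-UAS-bla HEK293T cells, rest 6 hr; add compounds in DMSO; incubate 16 hr at 37C, 5% CO2; add FRET substrate 2 hr; add CellTiter-Glo, wait 30 min at room temperature; read luminescence.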
# [8] = target: Androgen receptor (Homo sapiens) (UniProt P10275); assay: qHTS assay to identify small molecule agonists of the androgen receptor (AR) signaling pathway in the presence of an antagonist (AID 1259381; calls by dose curve; also: nearly all actives have a fitted effect of over 15% in size)
# How it was run: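 Reporter-gene luminescence from MDA-kb2 cells exposed 16hr at 37C (0% CO2) to 15-point compound titrations with 3.0uM final nilutamide as AR antagonist.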
# [9] = qHTS assay to identify small molecule agonists or antagonists of the thyroid stimulating hormone receptor (TSHR) signaling pathway - wild type cell line counter screen (AID 1259384; calls by dose curve)
# How it was run: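 Wild-type Hek293 cells, 800/well, 18 h at 37C, then compound with Ro20-1724 for 30 min RT. cAMP by HTRF (cAMP-d2/anti-cAMP cryptate), 1 h RT, fluorescence read. 15 concentrations, triplicates.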
# [10] = target: Thyrotropin receptor (Homo sapiens) (UniProt P16473); assay: qHTS assay to identify small molecule antagonists of the thyroid stimulating hormone receptor (TSHR) signaling pathway (AID 1259385; calls by dose curve; also: nearly all actives have a fitted effect of over 20% in size)
# How it was run: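 TSHR-HEK293 cells (800/well) plated 18 h, then compounds with Ro20-1724 and TSH at 1.5 ng/mL final, 30 min at room temperature. cAMP quantified by HTRF (cAMP-d2/anti-cAMP-cryptate, 1 h); 15 concentrations in triplicate.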
# [11] = qHTS assay to identify small molecule agonists of the estrogen receptor alpha (ER-alpha) signaling pathway in the presence of an antagonist - cell viability counter screen (AID 1259386);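 also: series mostly up to about 92 µM; cells exposed to compounds for 22 h at 37 °C before the viability read; nearly all actives have a fitted effect of over 30% in size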
# How it was run: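 In this counter screen, compound effects on VM7Luc4E2 viability were tested in the presence of the antagonist ICI-182,780 at 10.0nM final. Compounds were dosed at 15 concentrations, exposure lasted 22hr, and the CellTiter-Fluor signal was read.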
# [12] = target: Progesterone receptor (Homo sapiens) (UniProt P06401); assay: qHTS assay to identify small molecule agonists of the progesterone receptor (PR) signaling pathway (AID 1346784; calls by dose curve; also: nearly all actives have a fitted effect of over 30% in size)
# How it was run: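 PR-UAS-bla HEK 293T cells (beta-lactamase reporter under UAS) in 2% charcoal-stripped FBS, dosed with 23 nL compound after 6 hr, incubated 16hr at 37C. LiveBLAzer B/G FRET substrate added, fluorescence read after 2 hours.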
# [13] = qHTS assay to identify small molecule agonists of the progesterone receptor (PR) signaling pathway - cell viability counter screen (AID 1346799; calls by dose curve; also: nearly all actives have a fitted effect of over 45% in size)
# How it was run: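 Counter screen in the PR-UAS-bla HEK293T wells (2% charcoal-stripped FBS, 16 h compound exposure at 37 C) after the bla read. CellTiter-Glo added, 30 min at room temperature, luminescence read as cell viability.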
# [14] = qHTS assay to identify small molecule antagonists of the TGF-beta/Smad signaling pathway - cell viability counter screen (AID 1346824); also: nearly all actives have a fitted effect of over 50% in size
# How it was run: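 SBE-bla HEK 293T cells, incubated overnight, then compound plus 0.25 ng/mL TGF-beta1 (stock added) for 5 hr at 37 C. Viability was read in the same wells by CellTiter-Glo luminescence after 30 min at room temperature.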
# [15] = qHTS assay to identify small molecule antagonists of the sonic hedgehog signaling (Shh) pathway (AID 1259369; calls by dose curve; also: nearly all actives have a fitted effect of over 45% in size; also: potency is read from the fitted curve at half-maximal effect)
# How it was run: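 Stable Gli1-Luc reporter NIH/3T3 clone; quantitative HTS in stimulated mode with conditioned medium. Luminescence measured after 24hr compound treatment at 37 C.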
# [16] = qHTS assay to identify small molecule antagonists of the estrogen receptor beta (ER-beta) signaling pathway - cell viability counter screen (AID 1259382); also: series mostly up to about 92 µM; nearly all actives have a fitted effect of over 55% in size
# How it was run: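 Viability is scored by CellTiter-Glo luminescence (30 min, room temperature) in ER-beta-UAS-bla HEK293T wells already read for reporter fluorescence. Compound exposure lasts 16 hr at 37C alongside 1nM 17-beta-estradiol in charcoal-stripped serum medium.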
# [17] = target: Progesterone receptor (Homo sapiens) (UniProt P06401); assay: qHTS assay to identify small molecule antagonists of the progesterone receptor (PR) signaling pathway (AID 1346795; active = well fitted inhibition curve with a large enough effect in the signal ratio in the repeat runs, not every such curve was filed as active; the % refers to the signal ratio)
# How it was run: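 PR-UAS-bla HEK293T cells with beta-lactamase reporter under UAS control, in 2% charcoal-stripped FBS, treated with compounds plus 1 nM promegestone (R5020, final) for 16 hr at 37C. Read-out: FRET beta-lactamase substrate fluorescence after 2 hr at room temperature.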
# [18] = qHTS assay to identify small molecule antagonists of the progesterone receptor (PR) signaling pathway - cell viability counter screen (AID 1346798); also: series mostly up to about 92 µM; nearly all actives have a fitted effect of over 50% in size
# How it was run: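 PR-UAS-bla HEK293T cells, 3,000/well in 2% charcoal-stripped FBS medium, dosed with compounds plus R5020 agonist and incubated 16 h at 37C. Viability then measured in the same wells by CellTiter-Glo luminescence after 30 min at RT.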
# [19] = target: Estrogen receptor (Homo sapiens) (UniProt P03372); assay: qHTS assay to identify small molecule agonists of the estrogen receptor alpha (ER-alpha) signaling pathway in the presence of an antagonist (AID 1259383; calls by dose curve; also: top concentration of the series differs between compounds; nearly all actives have a fitted effect of over 15% in size)
# How it was run: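 Readout was ERE-driven luciferase luminescence in VM7Luc4E2 cells, which express full-length ER-alpha endogenously. Compounds were tested at 15 concentrations for 22hr alongside 10.0nM ICI-182,780 (final concentration).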
# Chain of Thyrotropin receptor (Homo sapiens) (P16473 whole entry, looked up): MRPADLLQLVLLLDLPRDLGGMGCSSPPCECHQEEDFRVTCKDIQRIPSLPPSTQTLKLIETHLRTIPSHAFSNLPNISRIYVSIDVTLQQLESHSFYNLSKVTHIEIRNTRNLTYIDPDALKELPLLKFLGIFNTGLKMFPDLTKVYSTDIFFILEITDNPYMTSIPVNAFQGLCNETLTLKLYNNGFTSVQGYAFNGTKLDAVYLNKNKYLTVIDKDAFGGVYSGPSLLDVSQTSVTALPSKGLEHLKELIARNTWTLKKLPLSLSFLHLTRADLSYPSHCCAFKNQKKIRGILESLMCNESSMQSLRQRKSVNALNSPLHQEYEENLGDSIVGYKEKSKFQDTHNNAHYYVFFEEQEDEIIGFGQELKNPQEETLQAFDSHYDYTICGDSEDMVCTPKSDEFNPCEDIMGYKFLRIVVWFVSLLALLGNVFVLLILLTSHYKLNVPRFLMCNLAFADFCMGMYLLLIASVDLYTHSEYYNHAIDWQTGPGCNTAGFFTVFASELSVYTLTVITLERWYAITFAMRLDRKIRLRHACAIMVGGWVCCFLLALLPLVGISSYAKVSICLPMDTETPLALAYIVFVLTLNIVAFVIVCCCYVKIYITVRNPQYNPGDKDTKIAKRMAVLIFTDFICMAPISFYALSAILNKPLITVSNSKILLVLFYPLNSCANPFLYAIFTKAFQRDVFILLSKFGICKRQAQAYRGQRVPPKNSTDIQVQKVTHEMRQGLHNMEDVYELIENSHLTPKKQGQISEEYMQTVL
# Chain of Androgen receptor (Homo sapiens) (P10275 whole entry, looked up): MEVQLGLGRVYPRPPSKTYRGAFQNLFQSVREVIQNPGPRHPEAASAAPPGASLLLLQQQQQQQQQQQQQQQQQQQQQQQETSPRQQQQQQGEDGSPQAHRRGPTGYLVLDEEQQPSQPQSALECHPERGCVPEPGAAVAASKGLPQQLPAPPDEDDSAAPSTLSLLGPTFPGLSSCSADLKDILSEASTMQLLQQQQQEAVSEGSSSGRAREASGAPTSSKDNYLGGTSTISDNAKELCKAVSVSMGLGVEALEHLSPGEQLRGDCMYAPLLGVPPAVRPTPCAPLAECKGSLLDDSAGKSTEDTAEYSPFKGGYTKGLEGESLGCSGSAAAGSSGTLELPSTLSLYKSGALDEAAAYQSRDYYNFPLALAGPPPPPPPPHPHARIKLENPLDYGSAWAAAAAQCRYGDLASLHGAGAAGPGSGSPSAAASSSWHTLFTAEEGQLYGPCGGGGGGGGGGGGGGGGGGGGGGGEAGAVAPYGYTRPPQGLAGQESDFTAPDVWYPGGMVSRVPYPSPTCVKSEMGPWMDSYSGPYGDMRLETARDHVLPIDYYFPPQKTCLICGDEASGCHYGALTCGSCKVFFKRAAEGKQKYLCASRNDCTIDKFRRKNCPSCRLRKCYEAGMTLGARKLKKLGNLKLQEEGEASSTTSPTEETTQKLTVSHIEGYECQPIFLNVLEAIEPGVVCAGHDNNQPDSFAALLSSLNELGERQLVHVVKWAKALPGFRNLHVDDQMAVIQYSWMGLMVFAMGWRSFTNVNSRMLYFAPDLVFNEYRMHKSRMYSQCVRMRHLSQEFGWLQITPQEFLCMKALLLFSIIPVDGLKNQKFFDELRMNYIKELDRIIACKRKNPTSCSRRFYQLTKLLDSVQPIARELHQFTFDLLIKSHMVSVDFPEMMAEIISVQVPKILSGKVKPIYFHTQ
# Chain of Estrogen receptor beta (Homo sapiens) (Q92731 whole entry, looked up): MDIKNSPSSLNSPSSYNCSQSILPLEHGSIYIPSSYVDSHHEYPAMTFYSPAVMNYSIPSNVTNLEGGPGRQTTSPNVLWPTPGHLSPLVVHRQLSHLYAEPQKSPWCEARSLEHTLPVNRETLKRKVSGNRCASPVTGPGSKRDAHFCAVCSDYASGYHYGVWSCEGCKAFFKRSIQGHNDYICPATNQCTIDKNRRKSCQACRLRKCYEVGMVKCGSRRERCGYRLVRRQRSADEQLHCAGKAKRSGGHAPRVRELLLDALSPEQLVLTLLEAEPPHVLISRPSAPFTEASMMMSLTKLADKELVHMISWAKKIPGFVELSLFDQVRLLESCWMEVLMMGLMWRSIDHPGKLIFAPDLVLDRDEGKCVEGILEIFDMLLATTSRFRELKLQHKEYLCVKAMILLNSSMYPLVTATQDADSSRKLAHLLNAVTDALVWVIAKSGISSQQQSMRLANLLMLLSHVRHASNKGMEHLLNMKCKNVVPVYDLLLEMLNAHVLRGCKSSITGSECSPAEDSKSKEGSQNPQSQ
# Chain of Estrogen receptor (Homo sapiens) (P03372 whole entry, looked up): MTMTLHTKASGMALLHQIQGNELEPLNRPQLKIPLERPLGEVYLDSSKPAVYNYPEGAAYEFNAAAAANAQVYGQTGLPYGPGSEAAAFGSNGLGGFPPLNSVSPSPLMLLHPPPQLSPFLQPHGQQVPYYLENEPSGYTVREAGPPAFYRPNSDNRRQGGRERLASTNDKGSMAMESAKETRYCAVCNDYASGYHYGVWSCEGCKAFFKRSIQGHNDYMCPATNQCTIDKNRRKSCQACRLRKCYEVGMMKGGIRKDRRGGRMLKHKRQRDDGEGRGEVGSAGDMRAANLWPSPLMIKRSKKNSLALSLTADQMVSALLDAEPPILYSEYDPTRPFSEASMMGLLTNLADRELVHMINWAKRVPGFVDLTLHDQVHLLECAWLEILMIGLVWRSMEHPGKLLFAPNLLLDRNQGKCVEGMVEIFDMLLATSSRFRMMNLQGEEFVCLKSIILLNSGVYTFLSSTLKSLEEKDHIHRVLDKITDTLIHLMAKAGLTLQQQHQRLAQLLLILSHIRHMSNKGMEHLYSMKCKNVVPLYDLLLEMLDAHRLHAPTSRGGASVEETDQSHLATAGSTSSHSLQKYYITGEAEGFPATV
# Chain of Progesterone receptor (Homo sapiens) (P06401 whole entry, looked up): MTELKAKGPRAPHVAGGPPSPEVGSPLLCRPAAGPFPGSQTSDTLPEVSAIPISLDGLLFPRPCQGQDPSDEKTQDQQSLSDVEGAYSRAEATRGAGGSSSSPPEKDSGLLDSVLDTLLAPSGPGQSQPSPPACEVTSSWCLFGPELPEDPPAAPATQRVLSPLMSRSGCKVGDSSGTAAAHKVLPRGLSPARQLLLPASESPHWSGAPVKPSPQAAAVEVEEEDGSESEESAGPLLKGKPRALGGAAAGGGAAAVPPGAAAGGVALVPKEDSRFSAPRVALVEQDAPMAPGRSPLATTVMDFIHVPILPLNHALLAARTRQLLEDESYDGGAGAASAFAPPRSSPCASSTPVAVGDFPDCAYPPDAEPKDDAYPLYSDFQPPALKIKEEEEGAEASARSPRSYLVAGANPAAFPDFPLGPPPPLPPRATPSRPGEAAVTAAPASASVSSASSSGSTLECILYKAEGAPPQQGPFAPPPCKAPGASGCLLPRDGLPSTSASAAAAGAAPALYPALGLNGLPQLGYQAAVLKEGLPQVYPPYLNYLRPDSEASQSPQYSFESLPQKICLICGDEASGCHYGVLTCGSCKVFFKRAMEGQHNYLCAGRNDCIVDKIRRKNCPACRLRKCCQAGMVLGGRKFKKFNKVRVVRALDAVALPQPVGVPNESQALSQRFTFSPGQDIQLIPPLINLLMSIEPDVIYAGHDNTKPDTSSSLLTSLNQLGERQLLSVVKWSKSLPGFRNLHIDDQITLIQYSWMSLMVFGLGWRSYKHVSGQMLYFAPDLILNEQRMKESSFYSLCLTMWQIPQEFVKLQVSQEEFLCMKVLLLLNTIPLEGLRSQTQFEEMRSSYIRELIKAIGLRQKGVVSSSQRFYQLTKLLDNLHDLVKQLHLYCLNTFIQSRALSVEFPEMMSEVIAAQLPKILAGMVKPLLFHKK
SMILES,outcome [1],outcome [2],outcome [3],Potency [4],Potency [5],outcome [6],outcome [7],outcome [8],outcome [9],outcome [10],outcome [11],Potency [12],outcome [13],outcome [14],Potency [15],outcome [16],Potency [17],outcome [18],Potency [19]
CC(=O)CC(=O)Nc1ccc(C)cc1C,inactive,inactive,inactive,inactive,inactive,inactive,inactive,inactive,inactive,inactive,inactive,inactive,inactive,inactive,–,–,–,–,–
c1ccc(-c2nn[nH]n2)cc1,inactive,inactive,inactive,inactive,–,inactive,inactive,–,inactive,inactive,inactive,inactive,–,inactive,inactive,inactive,inactive,inactive,–
COc1c2occc2c(OC)c2c(=O)cc(C)oc12,inactive,inactive,inactive,–,–,inactive,inactive,–,–,inactive,inactive,inactive,inactive,inactive,11.9 µM (active),inactive,inactive,inactive,–
CC(C)COC(=O)c1ccccc1,inactive,inactive,inactive,–,–,inactive,inactive,inactive,inactive,inactive,inactive,inactive,–,inactive,inactive,inactive,–,–,–
CC(C)(C)NC[C@H](O)COc1cccc2c1CCCC2=O,inactive,inactive,inactive,inactive,inactive,inactive,inactive,–,–,–,inactive,inactive,inactive,inactive,–,inactive,inactive,inactive,inactive
OCCN1CCOCC1,inactive,inactive,inactive,–,inactive,inactive,inactive,–,inactive,inactive,inactive,inactive,inactive,inactive,–,inactive,inactive,–,inactive
CC(=O)CCc1ccc(OC(C)=O)cc1,inactive,inactive,inactive,inactive,inactive,inactive,inactive,–,inactive,inactive,inactive,inactive,inactive,inactive,inactive,inactive,inactive,–,inactive
N#CCC(=O)NN,inactive,inactive,inactive,–,–,inactive,inactive,–,inactive,inactive,inactive,inactive,inactive,inactive,–,inactive,inactive,–,inactive
CCCCCc1cccc(=O)o1,inactive,inactive,inactive,inactive,inactive,inactive,inactive,–,–,inactive,inactive,inactive,–,inactive,inactive,inactive,inactive,inactive,–
CC1=C(C(=O)O)N2C(=O)[C@@H](NC(=O)[C@H](N)C3=CCC=CC3)[C@H]2SC1,inactive,inactive,inactive,inactive,–,inactive,inactive,–,inactive,inactive,inactive,inactive,inactive,inactive,inactive,inactive,–,inactive,inactive
COc1ccc2c(c1)c1c3n2CCN(C)C3=NCC1,inactive,inactive,inactive,–,–,inactive,inactive,inactive,inactive,inactive,inactive,inactive,inactive,inactive,inactive,inactive,inactive,–,inactive
CCCCCC/C=C/C(=O)OC,inactive,inactive,inactive,inactive,inactive,inactive,inactive,–,inactive,inactive,inactive,inactive,inactive,inactive,inactive,inactive,inactive,–,–
CCCC(=O)OCCC(C)CCC=C(C)C (stereo unspecified),inactive,inactive,inactive,inactive,–,inactive,inactive,–,inactive,inactive,inactive,inactive,inactive,inactive,–,inactive,inactive,–,–
CCC(C)C(C)=O (stereo unspecified),inactive,inactive,inactive,inactive,inactive,inactive,inactive,–,inactive,inactive,inactive,inactive,inactive,inactive,–,inactive,inactive,inactive,inactive
O=C[O][Al]([O]C=O)[O]C=O,inactive,inactive,inactive,–,–,inactive,inactive,–,inactive,inactive,inactive,inactive,–,inactive,–,inactive,inactive,inactive,inactive
CO/N=C(/C(=O)N[C@@H]1C(=O)N2C(C(=O)[O-])=C(C[n+]3ccn4ncccc43)CS[C@H]12)c1nsc(N)n1,inactive,inactive,inactive,inactive,inactive,inactive,inactive,–,inactive,inactive,–,inactive,–,inactive,–,inactive,inactive,inactive,inactive
COc1ccc(CCO)cc1,inactive,inactive,inactive,inactive,inactive,inactive,–,inactive,inactive,inactive,inactive,inactive,–,inactive,inactive,inactive,inactive,inactive,–
